We go through 20 molecules from PubChem BioAssay (NCATS).

Molecules are shown by their SMILES. Values joined by “and” are separate entries in the source; they are usually repeats but may differ in a detail not shown here. Identical values can stand only once. Results filed as inconclusive are left out. Active and inactive are the calls of the source. Calls come from the whole dose curve; as a rule, active = well fitted curve in the direction sought with a large enough effect in the repeat runs; inconclusive = weak or mixed curves; inactive = no such curve, though single readings can be large; an effect the other way counts as inactive or inconclusive.
% is set by controls: 0 for no effect and ±100 for the full control effect; potency is the fitted concentration of half-maximal effect.

A short description of the first assay: qHTS assay for small molecule antagonists of the retinoid-related orphan receptor gamma (ROR-gamma) signaling pathway - cell viability counter screen (AID 720652).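 Note: compound exposure lasted 16 hr before ATP read.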 The settings on record: RORgamma reporter cell line viability counter screen; series mostly up to 92.2 µM. The method, boiled down: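 Cytotoxicity is quantified via intracellular ATP (CellTiter-Glo luminescence) in doxycycline-induced CHO ROR response element-luciferase reporter cells treated with compound for 16 hr at 37 C, 5% CO2.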
(Quantitative high-throughput screening tests each substance at several concentrations.)
Turning to `CN(C)c1ccc(C2(c3ccc(N(C)C)cc3)OC(=O)c3cc(N(C)C)ccc32)cc1`, the Potency entry is “inactive”.
The same measure, in the same setting: the result for `CO[C@H]1/C=C/O[C@@]2(C)Oc3c(C)c(O)c4c(O)c(c5c(c4c3C2=O)NC2(CCN(CC(C)C)CC2)N=5)=NC(=O)/C(C)=C\C=C\[C@H](C)[C@H](O)[C@@H](C)[C@@H](O)[C@@H](C)[C@H](OC(C)=O)[C@@H]1C` reads “inactive”; that for `O=C(OCC(COC(=O)c1ccccc1)(COC(=O)c1ccccc1)COC(=O)c1ccccc1)c1ccccc1`, “inactive”.
Still for that read-out and setting: the result for `CC(=O)Nc1ccc(C(=O)CCl)cc1` reads 18.8 µM (active).
As to `Nc1ccc2cc3ccccc3cc2c1`, the Potency result was “inactive”.
`O=C=Nc1ccc(Cc2ccc(N=C=O)cc2)cc1`: the Potency result was “inactive”.
The same measure, in the same setting: the same measure for `O=[N+]([O-])c1cc([N+](=O)[O-])c2ccc(S(=O)(=O)O)cc2c1O`: “inactive”.
Same read-out and setting: the same measure for `Cc1cc(O)c(C(C)(C)C)cc1Sc1cc(C(C)(C)C)c(O)cc1C`: 18.8 µM (active); for `CCC(C)Nc1ccc(NC(C)CC)cc1` (configuration not stated): 8.41 µM (active); for `C=CC(=O)OCCOCCOC(=O)C=C`: “inactive”.
Still for that read-out and setting: the result for `c1ccc2c(c1)ccc1cc3c(ccc4ccccc43)cc12` reads “inactive”; that for `C=C(C)c1ccccc1`, “inactive”.
As for `O=C1OC(O)C(C(Cl)Cl)=C1Cl` (configuration not stated), the Potency is 26.6 µM (active).
The same measure, in the same setting: the result for `Cc1ccc(S(=O)(=O)Oc2ccc(N=Nc3ccc(-c4ccc(N=Nc5c(O)ccc6cc(S(=O)(=O)O)cc(S(=O)(=O)O)c56)c(C)c4)cc3C)cc2)cc1` reads “inactive”.

The next assay in a line: qHTS assay for small molecule agonists of the antioxidant response element (ARE) signaling pathway measured by Nrf2-dependant transcriptional activity - cell viability counter screen (AID 720653). As to conditions: ARE-bla HepG2 viability, CellTiter-Glo ATP luminescence, 16 h; max response: stronger effect = lower value. The method, boiled down: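 Cytotoxicity counter screen: intracellular ATP quantified by CellTiter-Glo luminescence in the same ARE-bla HepG2 plates, after 16 h compound exposure and a 2 h beta-lactamase substrate step.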
As for `c1cc(OCC2CO2)cc(OCC2CO2)c1` (configuration not stated), the max response is -40% (inactive) and -11.6% (inactive).
The same measure, in the same setting: the result for `CN(C)c1ccc(C2(c3ccc(N(C)C)cc3)OC(=O)c3cc(N(C)C)ccc32)cc1` reads 7.4% (inactive); that for `CO[C@H]1/C=C/O[C@@]2(C)Oc3c(C)c(O)c4c(O)c(c5c(c4c3C2=O)NC2(CCN(CC(C)C)CC2)N=5)=NC(=O)/C(C)=C\C=C\[C@H](C)[C@H](O)[C@@H](C)[C@@H](O)[C@@H](C)[C@H](OC(C)=O)[C@@H]1C`, -17.5% (inactive); that for `O=C(OCC(COC(=O)c1ccccc1)(COC(=O)c1ccccc1)COC(=O)c1ccccc1)c1ccccc1`, 3.26% (inactive).
For the molecule `CC(=O)Nc1ccc(C(=O)CCl)cc1`, the Potency was 39.8 µM (active).
With `Nc1ccc2cc3ccccc3cc2c1`, the max response is -4.4% (inactive).
Same read-out and setting: the same measure for `c1ccc2c(c1)-c1cccc3c1c-2cc1ccccc13`: -12.4% (inactive) and -4.83% (inactive); for `O=C=Nc1ccc(Cc2ccc(N=C=O)cc2)cc1`: -1.3% (inactive) and -0.206% (inactive).
Same read-out and setting: the same measure for `O=[N+]([O-])c1cc([N+](=O)[O-])c2ccc(S(=O)(=O)O)cc2c1O`: 17.2% (inactive).
On to `CCC(C)Nc1ccc(NC(C)CC)cc1` (configuration not stated), for which the Potency is 22.4 µM (active).
As for `CNc1ccc(O)cc1`, the max response is -24.5% (inactive).
On the same count and under the same terms, the result for `C=CC(=O)OCCOCCOC(=O)C=C` reads -8.93% (inactive).
Same read-out and setting: the result for `O=C1OC2(c3cc(Br)c(O)c(Br)c3Oc3c2cc(Br)c(O)c3Br)c2c(Cl)c(Cl)c(Cl)c(Cl)c21` reads -22.4% (inactive); that for `Oc1ccc2cc(SSc3ccc4cc(O)ccc4c3)ccc2c1`, -8.42% (inactive); that for `c1ccc2c(c1)ccc1cc3c(ccc4ccccc43)cc12`, -11.9% (inactive).
On the same count and under the same terms, the same measure for `C/C=C1\C(=O)C[C@H]2[C@@H]3CCC4=CC(=O)CC[C@]4(C)[C@H]3CC[C@]12C`: -11.4% (inactive).
On to `C=C(C)c1ccccc1`, for which the max response was -8.93% (inactive).
Turning to `O=C1OC(O)C(C(Cl)Cl)=C1Cl` (configuration not stated), the max response was -27.5% (inactive).
